This is an account of results in PubChem BioAssay (Tox21).

Results filed as inconclusive are left out. A call without a number means that no potency is given here. Calls of active or inactive are those of the source. Calls come from the whole dose curve; as a rule, active = well fitted inhibition curve with a large enough effect in the signal ratio in the repeat runs (not every such curve was filed as active); inconclusive = weak or mixed curves, or effect the other way; inactive = flat fitted curve, though single readings scatter; the % refers to the signal ratio.
Potency is the fitted concentration of half-maximal effect.

The assay is described as follows: cAMP Responsive Elements (CRE) small molecule antagonists, cell-based qHTS assay (AID 1963591). The conditions noted are these: CRE-bla HEK293T, beta-lactamase FRET ratio; series mostly up to 92.4 µM. From the text: U.S. Tox21 Program National Center for Advancing Translational Sciences [NCATS] Division of Preclinical Innovation [DPI] U.S. Environmental Protection Agency [EPA] National Institutes of Environmental Health Sciences [NIEHS] National Toxicology Program [NTP] U.S. Food and Drug Administration [FDA] Tox21 Assay Overview: CREB (cyclic-AMP Responsive Element Binding Protein) is a cellular transcription factor. It binds to certain DNA sequences called cAMP Responsive Elements (CRE) and regulates the transcription of the genes. […] This cell line can be used to find agonists/antagonists of the cyclic AMP signaling pathway. The activation of the report gene under culture conditions can be detected by fluorescence intensity. This cell line has been used to screen the Tox21 10K compound library to […].
Tox21 Assay Protocol Summary: CRE-bla Hek 293T cells were suspended in assay medium (DMEM containing 10% dialyzed FBS, 0.1 mM NEAA, 1 mM sodium pyruvate and 25 mM HEPES) and dispensed at 2,000 cells/4 uL /well into 1536-well black wall/clear bottom plates using a Multidrop Combi (ThermoFisher Scientific, Waltham, MA) dispenser. After the assay plates were incubated at 37 C/5% CO2 for 18 hrs, 23 nL of compounds dissolved in DMSO, positive controls or DMSO only was transferred to the assay plate by a pintool workstation (Kalypsys, San Diego, CA), followed by addition of 1 […] uL of 1.25uM NKH477 (0.25 uM as final concentration) in assay medium using a Flying Reagent Dispenser (Aurora Discovery, San Diego, CA). The plates were incubated at 37 C and 5% CO2 for 3 hrs. Then 1 uL of LiveBLAzer B/G FRET substrate (Invitrogen, Carlsbad, CA) was added to each well using Bioraptr Flying Reagent Dispenser (FRD, Aurora Discovery, San Diego, CA). The plates were incubated at room temperature for 2 h.
With `CC(C)=C1CC[C@@H](C)CC1=O`, the Potency result is “inactive”.
Consider `c1ccc(CNCc2ccccc2)cc1`, for which the Potency result is “inactive”.
Same read-out and setting: the same measure for `c1ccc(CCCc2ccncc2)cc1`: “inactive”.
Turning to `N[C@@H](CSSC[C@H](N)C(=O)O)C(=O)O`, the activity change, negative = inhibition is -2.16% [at 0.349 µM] (inactive).
On to `Nc1ccc(Oc2ccc(Cl)cc2)cc1`, for which the Potency entry was “inactive”.
`C=C(C)[C@H]1CC=C(C)CC1`: the Potency entry is “inactive”.
As for `OCCN1CCNCC1`, the Potency entry is “inactive”.
`CCC/C=C/CO`: the Potency result is “inactive”.
For `O=C(O)c1cc(N=Nc2ccc(S(=O)(=O)Nc3ccccn3)cc2)ccc1O`, the Potency result was “inactive”.
On to `CC(C)(c1ccccc1)c1ccc(Nc2ccc(C(C)(C)c3ccccc3)cc2)cc1`, for which the Potency result is “inactive”.
The same measure, in the same setting: the same measure for `CCCCC(CC)COCCO` (stereo not given): “inactive”; for `CCC(C)NC(N)=O` (stereo not given): “inactive”.
Same read-out and setting: the value for `C1CCC2OC2C1` (stereo not given) was “inactive”.
On to `COc1cccc2c1C(=O)c1c(O)c3c(c(O)c1C2=O)C[C@@](O)(C(=O)CO)C[C@@H]3O[C@H]1C[C@H](N)[C@H](O)[C@H](C)O1`, for which the Potency is 26.6 µM (active).
The same measure, in the same setting: the value for `CC(=O)OC[C@H]1O[C@@H](OC(C)=O)[C@H](OC(C)=O)[C@@H]1OC(C)=O` was “inactive”.
For the molecule `Cc1cc(O)c(Cl)cc1C`, the Potency result was “inactive”.
`C#C[C@]1(O)CC[C@H]2[C@@H]3CCC4=CC(=O)CC[C@@H]4[C@H]3CC[C@@]21C`: the Potency result is “inactive”.
As to `O=C1CCN(c2ccccc2)N1`, the Potency entry was “inactive”.
With `CCc1c(Br)c(Br)c(Br)c(Br)c1Br`, the Potency result was “inactive”.
As to `CCCCC(CC)COC(=O)CCCCCCCC(=O)OCC(CC)CCCC` (stereo not given), the Potency entry is “inactive”.
As for `CCC(O)CO` (stereo not given), the Potency entry was “inactive”.
Same read-out and setting: the value for `C=CC(=O)NC(C)C` was “inactive”; that for `C=C[C@H]1CN2CC[C@H]1C[C@@H]2[C@@H](O)c1ccnc2ccc(OC)cc12` was “inactive”; that for `CC(C)C(=O)c1c(C(C)C)nn2ccccc12` was “inactive”.
With `CC(C)(C)CC(C)(C)c1ccc(Nc2ccc(C(C)(C)CC(C)(C)C)cc2)cc1`, the activity change, negative = inhibition is -1.43% [at 8.39 µM] (inactive).
Turning to `OCCC(F)(F)C(F)(F)C(F)(F)C(F)(F)C(F)(F)C(F)(F)F`, the Potency entry is “inactive”.
`NS(=O)(=O)c1cc2c(cc1Cl)NC(C1CC3C=CC1C3)NS2(=O)=O` (stereo not given): the Potency result is “inactive”.
On to `COc1ccc(N)c(C)c1`, for which the Potency result is “inactive”.
Turning to `OCC#CCO`, the Potency result was “inactive”.
Same read-out and setting: the value for `O=Cc1ccc(F)cc1` was “inactive”; that for `CC1(C)C2=CCCC(C)(C)[C@]23CC[C@H]1C3` was “inactive”.
Still for that read-out and setting: the value for `CC/C=C\CCOC(=O)CC` was “inactive”; that for `CCC(C)c1ccccc1O` (stereo not given) was “inactive”; that for `BrC1CCC(Br)C(Br)CCC(Br)C(Br)CCC1Br` (stereo not given) was “inactive”.
With `O=C(O)c1cccc(Cl)c1Cl`, the Potency entry was “inactive”.
`CCOC(=O)C(C)C(C)=O` (stereo not given): the Potency result is “inactive”.
Turning to `COc1ccc(N=[N+]([O-])c2ccc(OC)cc2)cc1`, the Potency entry was “inactive”.
Regarding `COc1cc(/C=C/C(N)=O)cc(OC)c1OC`, the Potency result is “inactive”.
`COc1nc(N)nc2nc[nH]c12`: the Potency result is “inactive”.
Same read-out and setting: the value for `N=C(N=C(N)N)N1CCOCC1` was “inactive”.
